# Measured values as given in ChEMBL document CHEMBL3988442, “University of Dundee, Small-Polar-MMV Screening Library” (2021).
# Among all 48,000 compounds or so, about 13,000 (27%) showed an effect of 50% or more. The list shows a part of the results.
# Test system: Wolbachia pipientis
# Test: Anti-Wolbachia Cell-Based Screen
# Assay type: functional
# Set-up: scale not given: in the data most compounds retested in dose-response had high values
# Settings: 5 µM
row,SMILES,Percent Effect [%]
1,CC1COc2ccccc2N1C(=O)c1ccc(=O)n(C)c1 (stereo unspecified),-18.38
2,Cc1ccc(C(CNCc2cccn2C)N2CCOCC2)s1 (stereo unspecified),12.06
3,O=C(CC1CCCO1)NCc1ccc(Br)cc1F (stereo unspecified),3.91
4,COCCN1CCN(C(=O)N2CCCC2)Cc2ccc(C)nc21.O=C(O)C(F)(F)F,6.866
5,CN(CCc1ccncc1)c1cnn(C)c(=O)c1Br,103
6,Cc1cccc(OCCC(=O)N2CCCN(C(N)=O)CC2)c1C,-12.46
7,O=C(O)C(F)(F)F.O=C(O)C(F)(F)F.c1c(CN2CCCC2)nc2n1CCN(CC1CC1)C2,-6.407
8,CS(=O)(=O)NCC1CCCN(C(=O)c2ccc3c(c2)CCC3)C1 (stereo unspecified),-4.65
9,Cc1noc(C)c1C(=O)NCC(O)c1ccc(F)cc1F (stereo unspecified),3.33
10,COc1ccc(-c2cc(N)on2)cc1,77.55
11,Cc1nc(-c2ccncc2)nc(N(C)CCc2ccncc2)c1C,0.9394
12,CNC(=O)[C@@H]1C[C@@H]2CCN(Cc3ccoc3)C[C@H]2O1,103.1
13,CCn1c(=O)n(Cc2nc(C3CC3)no2)c2ccccc21,-1.691
14,c1c(CN2CCOCC2)nc2n1CCN(CC1CC1)C2,101.8
15,CCc1cccc(C)c1NC(=O)C1CC(=O)N(Cc2ccccn2)C1 (stereo unspecified),16.74
16,Cc1ccc(CN2Cc3nnn(C)c3C(COCCN(C)C)C2)s1.O=C(O)C(F)(F)F.O=C(O)C(F)(F)F (stereo unspecified),3.026

row,SMILES,Percent Effect [%]
1,Cc1cccc(C(=O)N2CCCC(c3nccn3Cc3cscn3)C2)n1 (stereo unspecified),13.18
2,OCC1(CCOc2ccccc2)CCCN(c2ccc(Cl)cn2)C1 (stereo unspecified),19.44
3,COc1cccc(-c2noc(C3CCN(Cc4ccccc4F)C3)n2)c1.Cl (stereo unspecified),108.2
4,COCCC(=O)N(C)CCC1=CCN(C)CC1,102.2
5,Cc1nc(Oc2ccccc2Cl)sc1C(=O)O,98.65
6,CCC(=O)N1C[C@@H]2CCN(c3cnccn3)C[C@@H]2C1.O=C(O)C(F)(F)F,109.3
7,CCS(=O)(=O)c1ccc(N2CCC(NC(=O)NC(C)CO)CC2)cc1 (stereo unspecified),0.3155
8,CSc1ccsc1C(=O)NC(C)c1ccc2c(c1)CCC(=O)N2 (stereo unspecified),-17.83
9,CC1(C)CN(C(=O)c2cnc(-c3ccccn3)nc2)CC[C@]1(C)O,-14.16
10,O=C(CO)N1CCN(C(=O)c2coc3ccccc23)CC1,-5.618
11,Cc1nc(CN2C[C@@H]3CCCO[C@@H]3[C@H](NC(=O)CC3CC3)C2)cs1.O=C(O)C(F)(F)F,-2.843
12,O=C(O)C(F)(F)F.O=C(O)C(F)(F)F.c1cnc(N2CCOC3(CCCN(c4cnccn4)C3)C2)nc1 (stereo unspecified),-4.65
13,CC(C)c1nc2c(n1C)CCN(CCc1ccccn1)C2,5.197
14,CCc1ccc(CN2CC[C@@H]3CN(S(C)(=O)=O)CCO[C@@H]3C2)o1.O=C(O)C(F)(F)F,2.069
15,CCOc1ccc(N(CCC#N)C(=O)c2ccc(SC)nc2)cc1,-11.41
